Experimental data taken from PubChem BioAssay.
Activity calls are given as the source filed them.

Target: Luciferin 4-monooxygenase (Photinus pyralis) (UniProt P08659)
Test: inhibition of purified Photinus pyralis luciferase – biochemical, luminescence, purified enzyme, 2006 set, primary screen (AID 1141);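 also: cell-free assay with purified firefly luciferase at 100 ng per well in PBS; test concentration not given here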
Conditions: purified firefly luciferase, SteadyGlo luminescence, 30 min; higher = more signal, called active from +8 up or from −8 down

Luciferin 4-monooxygenase (Photinus pyralis), sequence (P08659 whole entry, looked up): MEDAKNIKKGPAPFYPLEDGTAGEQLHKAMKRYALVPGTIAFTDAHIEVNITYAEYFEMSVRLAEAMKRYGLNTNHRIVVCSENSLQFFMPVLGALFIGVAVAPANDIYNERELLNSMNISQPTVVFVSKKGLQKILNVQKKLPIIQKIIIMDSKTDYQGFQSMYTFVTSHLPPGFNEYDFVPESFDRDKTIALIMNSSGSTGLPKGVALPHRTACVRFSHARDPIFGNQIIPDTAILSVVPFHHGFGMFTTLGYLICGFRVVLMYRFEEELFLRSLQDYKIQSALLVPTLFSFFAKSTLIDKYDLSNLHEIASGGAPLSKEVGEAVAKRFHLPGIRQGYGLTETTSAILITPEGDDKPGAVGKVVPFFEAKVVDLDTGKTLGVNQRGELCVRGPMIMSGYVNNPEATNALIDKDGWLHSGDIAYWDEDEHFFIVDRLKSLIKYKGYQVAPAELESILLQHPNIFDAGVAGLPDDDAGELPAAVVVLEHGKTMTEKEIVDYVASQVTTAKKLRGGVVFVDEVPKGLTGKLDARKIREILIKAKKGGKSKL

z-score, inactive:
COCCOC(=O)N1C(=O)[C@@]2(c3ccccc31)[C@H](c1ccc(O)cc1)N1[C@H](c3ccccc3)[C@H](c3ccccc3)OC(=O)[C@H]1[C@@H]2C(=O)Nc1nc2ccccc2s1 -1.32
C=CCOC(=O)[C@H]1[C@@H]2C(=O)O[C@@H](c3ccccc3)[C@@H](c3ccccc3)N2[C@@H](c2ccc(OCCOC(=O)[C@H]3C[C@H]4C(=O)N[C@@H](CCCCN(C)C)C(=O)N4[C@H]3c3ccc(O)cc3)cc2)[C@]12C(=O)Nc1ccc(I)cc12 0.69
NC(=O)[C@@H]1[C@H]2C(=O)O[C@H](c3ccccc3)[C@H](c3ccccc3)N2[C@H](c2ccc(O)cc2)[C@@]12C(=O)Nc1ccccc12 -0.366
CC(C)C[C@@H]1NC(=O)[C@H](C(C)C)NC(=O)[C@@]23C(=O)N[C@@H](Cc4ccccc4)C2[C@H](C)[C@@]2(C)O[C@H]2C3/C=C/CC/C=C/CNC1=O (some centres undefined) -0.219
COC(=O)C(CC#Cc1ccc2c(c1)[C@]1(C(=O)N2)[C@H](c2ccc(OCCO)cc2)N2[C@H](c3ccccc3)[C@H](c3ccccc3)OC(=O)[C@H]2[C@@H]1C(=O)Nc1nc2ccccc2s1)C(=O)OC -0.877
O=C1NC(=O)C2C1C=CC(C(O)c1cc(C(F)(F)F)cc(C(F)(F)F)c1)N2Nc1ccccn1 (centres undefined) 0.0198
Cc1ccc(S[C@]2(C(=O)NCCCN(C)C)CC(=O)N(Cc3cc(C(F)(F)F)cc(C(F)(F)F)c3)[C@@H]2c2ccc(CO)cc2I)cc1 0.828
C=C(C(=O)CC[C@@H](OC(=O)c1cccnc1)c1ccccc1OCCO)C(C)C -0.484
COc1cc(NN2C(C(O)c3ccco3)C=CC3C(=O)N(c4ccccc4)C(=O)C32)cc(OC)c1OC (centres undefined) -2.51
COC(=O)[C@@]1(Cc2ccc(OC)cc2)[C@H]2c3cc(C(=O)N(C)C)n(CCc4ccccn4)c3C[C@H]2CN1C(=O)c1ccccc1 1.49
O=C(NC1CC1)[C@@H]1c2ccccc2C(=O)N(Cc2ccccc2Cl)[C@H]1c1ccc(CO)cc1 -1.44
COC(=O)[C@@]1(Cc2ccc(F)cc2)[C@H]2c3cc(C(=O)N(C)C)n(Cc4ccccc4)c3C[C@H]2CN1C(=O)c1ccccc1 2.14
O=C1C2C=CC(C(O)CCc3ccccc3)N(Nc3ccccc3F)C2C(=O)N1c1ccccc1 (centres undefined) 1.48
C=C[C@H](CO[Si](CC)(CC)CC)N(Cc1ccc(OC(C)=O)c(OC)c1)S(=O)(=O)c1ccc(Br)cc1 0.0578
O=C1O[C@@H](c2ccccc2)[C@@H](c2ccccc2)N2[C@@H](c3ccccc3OCCO)[C@]3(C(=O)Nc4ccc(C#CC5=CCCCC5)cc43)[C@@H](C(=O)N3CCCCCCC3)[C@H]12 -1.16
CCOC(=O)[C@H]1C/C=C/C[C@H](C(=O)OCC)C(=O)O[C@H]2[C@@H](OC)O[C@H](CO)[C@@H](OC(=O)c3c(OC)cccc3OC)[C@@H]2OC1=O -0.335
CCC(CC)C(O)C1C=CC2C(=O)NC(=O)C2N1Nc1ccc(Cl)cc1Cl (centres undefined) -0.533
CCOC(=O)C[C@H]1[C@H](OC(=O)c2ccc(C(=O)c3ccccc3)cc2)[C@@H](NC(=O)c2ccc3ccccc3c2)c2cc(OCCCO)ccc2N1C(=O)Cc1ccc(OC)cc1 0.789
COC(=O)[C@@]1(CCC(=O)OC(C)(C)C)N=C(c2ccc(OCCCO)cc2)O[C@H]1c1ccccc1N=[N+]=[N-] -7.29
COC(=O)[C@@]1(Cc2ccc(OC)cc2)[C@H]2c3cc(C(=O)N(C)C)n(Cc4ccccn4)c3C[C@H]2CN1C(=O)c1ccccc1 1.6
CCCC[C@@H]1C[C@H]1[C@@H](NC(=O)c1ccccc1)c1ccc(C(=O)OC)cc1 -0.438
CCCCCCc1nc(-c2ccc(OC)nc2)cc2c1[Si](C(C)C)(C(C)C)O[C@H]2c1ccccc1 0.974
COC(=O)C(CC#Cc1ccc2c(c1)[C@]1(C(=O)N2)[C@H](C(=O)Nc2nc3ccccc3s2)[C@H]2C(=O)O[C@H](c3ccccc3)[C@H](c3ccccc3)N2[C@@H]1c1ccccc1OCCO)C(=O)OC -0.293
CN(C)C(=O)[C@@]1(CCS(=O)(=O)c2ccccc2)COC(c2ccc(OCCCO)cc2)=N1 -0.446
